Measured values from PMC4336329 (PLoS ONE, 2015).
The campaign covered roughly 310,000 compounds. About 14,000 (4.5%) showed an effect of 50% or more. The effect is printed as a negative number. The sample as a whole holds a higher share of strong results than the screen did.

biological target: human ether-à-go-go-related gene (hERG) potassium channel (human, UniProt Q12809); assay: primary screen, population patch clamp on CHO cells stably expressing hERG; higher = less effect of the substance
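Note: peak tail current of the secondary pulse compared with the same well before compound.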

human ether-à-go-go-related gene (hERG) potassium channel, sequence (Q12809 whole entry, looked up): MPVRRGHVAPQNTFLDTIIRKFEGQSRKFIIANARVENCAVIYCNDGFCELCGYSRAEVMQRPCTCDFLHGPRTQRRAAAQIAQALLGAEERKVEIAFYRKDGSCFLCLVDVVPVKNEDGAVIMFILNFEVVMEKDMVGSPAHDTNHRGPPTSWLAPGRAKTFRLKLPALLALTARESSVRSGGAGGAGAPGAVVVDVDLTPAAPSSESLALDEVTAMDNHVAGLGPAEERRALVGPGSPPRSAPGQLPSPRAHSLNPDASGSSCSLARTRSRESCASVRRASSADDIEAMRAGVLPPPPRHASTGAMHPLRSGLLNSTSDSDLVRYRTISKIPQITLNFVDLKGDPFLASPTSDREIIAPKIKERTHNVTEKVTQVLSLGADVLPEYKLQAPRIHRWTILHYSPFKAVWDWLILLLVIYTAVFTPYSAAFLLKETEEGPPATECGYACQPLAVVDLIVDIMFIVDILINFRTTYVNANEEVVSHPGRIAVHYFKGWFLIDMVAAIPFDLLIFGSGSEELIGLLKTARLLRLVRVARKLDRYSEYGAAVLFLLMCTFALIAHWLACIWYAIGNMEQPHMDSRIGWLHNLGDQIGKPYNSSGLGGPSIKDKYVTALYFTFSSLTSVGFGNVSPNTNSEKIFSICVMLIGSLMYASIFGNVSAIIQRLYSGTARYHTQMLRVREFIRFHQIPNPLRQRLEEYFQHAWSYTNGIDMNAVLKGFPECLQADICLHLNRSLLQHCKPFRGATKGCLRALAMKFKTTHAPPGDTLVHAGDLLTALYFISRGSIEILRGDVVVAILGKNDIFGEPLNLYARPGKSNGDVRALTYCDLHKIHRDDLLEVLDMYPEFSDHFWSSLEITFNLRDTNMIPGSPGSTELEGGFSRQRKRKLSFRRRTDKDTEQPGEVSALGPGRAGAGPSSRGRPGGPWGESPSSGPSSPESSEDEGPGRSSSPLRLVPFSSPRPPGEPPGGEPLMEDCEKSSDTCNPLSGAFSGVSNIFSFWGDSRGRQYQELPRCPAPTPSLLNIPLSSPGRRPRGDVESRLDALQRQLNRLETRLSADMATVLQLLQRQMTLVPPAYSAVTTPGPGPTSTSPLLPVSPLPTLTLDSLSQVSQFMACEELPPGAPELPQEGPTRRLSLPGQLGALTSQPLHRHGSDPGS

Row | Compound | hERG current change (%, negative = inhibition) at 10uM
1 | CCN1CCN(c2ncnc3sc(C(=O)Nc4ccccc4F)c(C)c23)CC1 | -67%
2 | CC(C)CN1CCC(=O)N([C@H](CSc2ccccc2)Cc2ccccc2)CC1 | -67.9%
3 | Cc1ccccc1NC(=O)CSc1nnc(Cc2cccn2C)n1-c1ccc(F)cc1 | -0.084%
4 | CN1CCN(Cc2nc3ccccc3n2C)CC1CCO (stereo not drawn) | 3.83%
5 | CC1(c2ccccc2)CC(C)(C)N2C(=O)/C(=C3\SC(=S)NC3=O)c3cccc1c32 (stereo not drawn) | -0.561%
6 | O=C(c1noc2c1CCCC2)N1CCCCC1 | -0.65%
7 | CCN1CCN(c2ccc(S(=O)(=O)N3CCOCC3)cc2NC(=O)C(C)Oc2cccc(Cl)c2)CC1 (stereo not drawn) | -70.8%
8 | CCCNC(=O)c1cccc(Cn2nc(C)c(Br)c2C)c1 | -6.12%
9 | CCOC(=O)c1c(CN2CCCCC2)oc2ccc(OC)cc12 | -61.6%
10 | O=C1CC2(CCN(C(=O)COc3ccc(Cl)cc3)CC2)Oc2ccccc21 | -85.8%
11 | Cc1nnc(SCC(=O)Nc2cccc([N+](=O)[O-])c2)n1CC1CCCO1 (stereo not drawn) | -13%
12 | CCC(C)c1ccc(OCc2ccc(C(=O)OC)o2)cc1 (stereo not drawn) | -12.8%
13 | Cn1c(=O)c2c(nc(SCCN3CCOCC3)n2C)n(C)c1=O | 16.9%
14 | COc1ccccc1CN(Cc1cccnc1)S(=O)(=O)c1ccc(-n2cnnn2)c(OC)c1 | -63%
15 | C=CCNC(=O)c1cnn(-c2ccccc2)c1-c1ccccc1 | 10.4%
16 | Cc1ccc(CN2C3CCCC2CC(NC(=O)Nc2cccc(F)c2)C3)cc1 (stereo not drawn) | -85.7%
17 | Cc1ccc(N2CC(C(=O)OCC(=O)c3ccc([N+](=O)[O-])cc3)CC2=O)cc1 (stereo not drawn) | -26.8%
18 | C=CCN(CC=C)C(=O)C1CC(=O)N(c2ccc(Br)cc2)C1 (stereo not drawn) | -59.2%
19 | COc1cccc(OC)c1OCCN1CCCC1 | 15.8%
20 | CSc1ncc(CN2CCCC(C(=O)Nc3ccc(-c4ccco4)cc3)C2)cn1 (stereo not drawn) | 11.1%
21 | Cc1ccc(-c2noc(CCC(=O)NCc3ccccc3CN3CCOCC3)n2)cc1 | -36.5%
22 | CCN(CC)S(=O)(=O)c1ccc(N2CCN(C)CC2)c(NC(=O)CSCC(=O)Nc2cccc(C)c2)c1 | -13%
23 | c1ccc(CCNCCOc2ccccc2)cc1 | -0.101%

Row | Compound | hERG current change (%, negative = inhibition) at 10uM
24 | Cc1c(C)c2ccc(OCC(=O)N3CCN(c4ccc(F)cc4)CC3)c(C)c2oc1=O | 2.26%
25 | Clc1ccc(CN2CCCCCC2)cc1Cl | -7.66%
26 | COc1cc(C)ccc1OCCCCNCc1ccccc1.O=C(O)C(=O)O | -0.752%
27 | COc1cc(C(C)=O)ccc1OCC(=O)Nc1ccc2nc(C)sc2c1 | 13.4%
28 | CN(C)CCc1nn[nH]n1 | -0.456%
29 | COc1ccc(CCNC(=O)c2c[nH]c3ccccc3c2=O)cc1OC | -1.95%
30 | Cc1cc(C(=O)Nc2ccc3c(c2)OCCO3)c(C)o1 | 4.25%
31 | CC(C)CC(=O)NS(=O)(=O)c1ccc(NS(C)(=O)=O)cc1 | 11.7%
32 | CCOC(=O)N1CCN(c2cc(C)nc3nc(C)nn23)CC1 | -32.9%
33 | O=C(Nc1ccccc1-c1nc2ccccc2[nH]c1=O)c1cccs1 | 2.16%
34 | CCN(CC)CCCn1c2c(c(SCC(=O)Nc3nc(C)cs3)nc1=O)CCC2 | -42.6%
35 | O=C(NCc1ccccc1Cl)c1ccc(CS(=O)Cc2ccc(Cl)cc2)o1 (stereo not drawn) | -46.9%
36 | COc1ccc(CCN(C)CC(=O)Nc2cc(C)nc3ccccc23)cc1OC.O=C(O)C(=O)O | 5.34%
37 | Oc1ccccc1C1=NN(c2ccccc2)C(c2ccc(F)cc2)C1 (stereo not drawn) | 9.68%
38 | Cc1ccc(C(=O)N/C(=C\c2ccccc2F)c2nc(=S)[nH][nH]2)cc1 | 14.4%
39 | CCN(CC)S(=O)(=O)c1cc(OC)c(C)cc1C | -5.58%
40 | CCOc1cc2c(cc1OCC)-n1cccc1C(c1ccc(OC)cc1)NC2.Cl (stereo not drawn) | -48.1%
41 | O=C(CN1CCN(C(=O)C2CCCO2)CC1)Nc1cc(C(F)(F)F)ccc1Cl (stereo not drawn) | -45.8%
42 | COc1ccc(-c2nnc(NC(=O)c3ccc([N+](=O)[O-])o3)o2)c(OC)c1 | 19.2%
43 | CCOC(=O)C1CCN(C2=NC(=O)/C(=C/c3ccc(OC)c(OC)c3)S2)CC1 | -17.8%
44 | COc1ccc(-c2c(C(C)=O)c(C)nc3sc4c(=N)n(N)cnc4c23)cc1 | 3.48%
45 | COc1ccc(S(=O)(=O)N2CCN(c3ccccc3OC)CC2)cc1C(=O)N1CCCCC1 | 7.51%
46 | Brc1cccc(CNCC2CCCO2)c1 (stereo not drawn) | 4.72%

Row | Compound | hERG current change (%, negative = inhibition) at 10uM
47 | O=c1c2ccccc2[nH]c(=S)n1CCN1CCCCC1 | -1.11%
48 | Cc1cccc(OCCCC(=O)Nc2ccc(N(C)C)cc2)c1 | -5.54%
49 | CCc1noc(C)c1C(=O)N1CCOCC1 | 14.4%
50 | CN(C)S(=O)(=O)c1ccc(N=Cc2c(C(F)(F)F)[nH][nH]c2=O)cc1 | 23%
51 | Cn1cc(Br)c(C(=O)Nc2c(F)c(F)c(F)c(F)c2F)n1 | -6.6%
52 | Cc1ccc(C)c(NS(=O)(=O)c2cc(C(=O)Nc3ccccc3-c3ccccc3)ccc2C)c1 | 18.2%
53 | COc1ccc(CCNC(=O)c2cc(S(=O)(=O)N(C)c3ccccc3)ccc2Cl)cc1 | -16.6%
54 | Cc1cc2[nH]c(=O)c(=O)[nH]c2cc1S(=O)(=O)Nc1cccc(Cl)c1C | -0.165%
55 | Cn1c(=O)n(C)c2cc(NS(=O)(=O)c3ccccc3)ccc21 | 4.09%
56 | CCN(CC(=O)NCc1ccc(Cl)cc1)C(=O)COc1cccc(Cl)c1 | -73.5%
57 | O=C(CC1C(=O)NCCN1CC1CCCCC1)NCCc1ccc(F)cc1 (stereo not drawn) | -51.6%
58 | Cc1sc2ncnc(N3CCN(C(=O)c4ccco4)CC3)c2c1C | -61.8%
59 | O=C(NCc1ccco1)c1csc(Nc2ccccc2Cl)n1 | -63.1%
60 | CCOC(=O)C1CCN(C(=O)CCc2ccccc2)CC1 | 2.13%
61 | O=C(CN1CCN(S(=O)(=O)c2ccc(F)cc2)CC1)NC1CCCC1 | -8.45%
62 | COc1ccc(NC(=O)CN2CCN(c3ccccc3Cl)CC2)cc1 | -61.4%
63 | CCOC(=O)C1(CCc2ccccc2)CCN(C(=O)[C@@H]2C[C@@H](C)NC(=S)N2)CC1 | 6.08%
64 | O=C(CN1N=C(c2ccccc2)CCC1=O)NCc1ccco1 | 0.243%
65 | Cc1ccc(S(=O)(=O)Cc2cc(F)c([N+](=O)[O-])cc2[N+](=O)[O-])cc1 | -14.3%
66 | Cc1ccc(C(=O)c2coc3ccc(O)c(Cl)c23)cc1 | -26.5%
67 | CCc1ccc2oc(C(=O)N3CCN(c4ccc(OC)cc4)CC3)cc(=O)c2c1 | -36.7%
68 | CSc1ccc(CCCCCCOC(=O)C(C)(C)C)cc1 | 3.95%
69 | COCCC(=O)N1CCC(C(=O)Nc2ccc(Oc3ccccc3)nc2)CC1 | 17.6%

Row | Compound | hERG current change (%, negative = inhibition) at 10uM
70 | CCOc1ccccc1CN(CCc1ccc2c(c1)OCO2)Cc1ccccn1 | -64.4%
71 | NC(=O)C1(N2CCCCC2)CCN(C(=O)c2ccc(C#CC3(O)CCCCC3)cc2)CC1 | -6.21%
72 | CC(C)CCNC(=O)COc1ccc(C(=O)c2ccccc2)cc1 | -23.8%
73 | CCOc1cc(CNCCc2ccc(S(N)(=O)=O)cc2)ccc1OCc1ccc(Cl)cc1.Cl | -18.5%
74 | O=C(CSc1nnc(-c2cccnc2)n1CCN1CCCCC1)Nc1cccc(Cl)c1 | -79.8%
75 | O=C(/C=C/c1ccc(Cl)cc1)N1CCN(c2ccc(Cl)cc2[N+](=O)[O-])CC1 | -92.9%
76 | C=CCn1c(CCNC(=O)c2cccs2)nnc1SCC(=O)c1ccc(Br)cc1 | -67.1%
77 | CC(O/N=C/c1ccccc1OC(F)F)C(=O)Nc1cccc(S(=O)(=O)N2CCOCC2)c1 (stereo not drawn) | -33.9%
78 | CCCNc1nc2c(c(=O)[nH]c(=O)n2C)n1CCC(C)C | -0.274%
79 | CC(=O)NCCC(=O)N1CCCC(N(C)CCc2ccccc2)C1 (stereo not drawn) | -26.7%
80 | Cc1ccccc1N1CCN(C2CCCN(C(=O)c3snnc3C)C2)CC1 (stereo not drawn) | 5.72%
81 | O=C(Nc1ccccn1)c1ccc2c(=O)n3c(nc2c1)CCCCC3 | -47.2%
82 | COc1ccc(NP(=O)(Oc2ccc(Cl)cc2)Oc2ccc(Cl)cc2)cc1OC | -16.6%
83 | CN(C)CCCN(C(=O)c1ccc(S(=O)(=O)N(C)C)cc1)c1nc2ccc(F)cc2s1.Cl | -32.9%
84 | CCN(CC)CCN(CC(=O)N(C1CCCCC1)C1CCCCC1)C(=O)c1ccco1.O=C(O)C(=O)O | 23.2%
85 | O=C(c1cccn2c(=O)c3cc(Cl)ccc3nc12)N1CCN(Cc2ccc3c(c2)OCO3)CC1 | -75.2%
86 | Cc1ccc(NC(=O)c2ccc(NC(=O)C3CCCCC3C(=O)O)cc2)cc1 (stereo not drawn) | 14.4%
87 | CC(=O)c1ccc(OCC(O)CN2CCN(CCN3C(=O)c4cccc5cccc(c45)C3=O)CC2)cc1.Cl (stereo not drawn) | -34.1%
88 | Cc1cc(N/N=C/c2ccc(O)cc2)c2cccc(C)c2n1 | -51.6%
89 | COc1ccc(OC)c(CN2CCC(CO)(CCOc3ccccc3)CC2)c1 | -76.2%
90 | O=C(CCc1ccccc1Cl)Nc1ccc(S(=O)(=O)N2CCOCC2)cc1 | -4.49%
